The values that follow come from the supplement of paper PMC10849652.

Targets with a hit are over-represented here; the source holds about 7,900 in all. About 0.6% of all pairs of compound and target were hits. Values without a mark were called inactive.

Test in all cases: log2 fold change, soluble protein after heating vs DMSO (PISA); higher = thermal stabilisation; K562 cells, 10 uM, 30 min; active = over 0.2 and 3.5 SD of the protein, either way, in both replicates (recomputed)
Compound in one assay: C1COCCN1CCN2C3=CC=CC=C3N=C2NC(=O)C4=CC(=CC=C4)[N+](=O)[O-] [IRAK-1-4 Inhibitor I]
In outline:
(§1)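 For each measurement, 10 μM compound was applied for 30 min to K562 cells at 2×10^6 cells/mL. Aliquots were heated for 3 min across 48°C-58°C, pooled, and extracted in PBS with 0.5% NP-40 at 4°C; the supernatant after 21,000xg for 90 min was soluble protein. This was quantified by TMTpro 16plex LC-MS/MS with channel sums equalised, and thermal stability was reported relative to control samples from duplicates, on a log2 fold-change scale.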

Compound in the next assay: C=CC(=O)N1CCC[C@@H](n2nc(-c3ccc(Oc4ccccc4)cc3)c3c(N)ncnc32)C1 [ibrutinib]
In outline: as §1

Compound in assay [1]: CC(=O)c1cnc2ccc(-c3cc(Cl)c(O)c(Cl)c3)nc2c1N[C@H]1CC[C@H](CN(C)C)CC1
Put shortly: as §1

Compound in the next assay: CC(C)(C)Cn1c(N)nc2ccc(-c3[nH]c(C(C)(C)C)nc3-c3ccc(F)cc3)nc21 [ralimetinib]
Put shortly:
as §1

Compound in assay [2]: CC(C)(O)CC(=O)NCCn1ccc2ncnc(Nc3ccc(Oc4cccc(C(F)(F)F)c4)c(Cl)c3)c21
Put shortly: as §1

Compound in assay [3]: CC(C)C1=C2N=C(C=C(N2N=C1)NCC3=CC=CC=C3)NCCCCCCN
Put shortly: as §1

Compound in assay [4]: CC(C)C[C@@H](C=O)NC(=O)[C@H](CC(C)C)NC(=O)[C@H](CC(C)C)NC(=O)OCc1ccccc1
Put shortly:
as §1

Compound in the next assay: CC(C)N(C[C@H]1O[C@@H](n2cnc3c(N)ncnc32)[C@H](O)[C@@H]1O)[C@H]1C[C@@H](CCc2nc3cc(C(C)(C)C)ccc3[nH]2)C1 [pinometostat]
Put shortly:
as §1

Compound in assay [5]: CC1=C(C(CC(=O)N1)C2=CC=C(C=C2)C(F)(F)F)C(=O)NC3=C(C=C4C(=C3)C=NN4)F
Put shortly: as §1

Compound in assay [6]: CC1=C(C2=C(C=C1)C(=O)C3=CC=CC=C3N2CCCN)C
Put shortly:
as §1

Sequence of UniProt Q13596 (Q13596 whole entry, looked up): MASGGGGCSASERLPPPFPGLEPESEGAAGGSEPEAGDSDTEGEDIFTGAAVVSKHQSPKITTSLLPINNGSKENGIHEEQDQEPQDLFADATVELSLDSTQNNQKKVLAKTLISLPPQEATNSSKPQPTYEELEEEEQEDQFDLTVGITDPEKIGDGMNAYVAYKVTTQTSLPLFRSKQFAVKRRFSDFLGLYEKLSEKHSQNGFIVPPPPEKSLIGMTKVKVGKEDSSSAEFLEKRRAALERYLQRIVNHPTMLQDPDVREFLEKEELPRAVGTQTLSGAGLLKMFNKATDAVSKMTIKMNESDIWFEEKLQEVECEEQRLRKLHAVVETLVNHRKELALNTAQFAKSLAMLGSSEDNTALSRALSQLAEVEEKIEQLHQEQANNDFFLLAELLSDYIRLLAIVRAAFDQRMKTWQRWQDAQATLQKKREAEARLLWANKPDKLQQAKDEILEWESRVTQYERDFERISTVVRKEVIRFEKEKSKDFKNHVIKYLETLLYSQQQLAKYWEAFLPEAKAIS
Sequence of UniProt Q9Y5L4 (Q9Y5L4 whole entry, looked up): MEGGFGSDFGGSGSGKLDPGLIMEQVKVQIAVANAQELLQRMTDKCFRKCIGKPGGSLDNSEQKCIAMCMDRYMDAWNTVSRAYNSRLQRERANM
Sequence of UniProt Q9P016 (Q9P016 whole entry, looked up): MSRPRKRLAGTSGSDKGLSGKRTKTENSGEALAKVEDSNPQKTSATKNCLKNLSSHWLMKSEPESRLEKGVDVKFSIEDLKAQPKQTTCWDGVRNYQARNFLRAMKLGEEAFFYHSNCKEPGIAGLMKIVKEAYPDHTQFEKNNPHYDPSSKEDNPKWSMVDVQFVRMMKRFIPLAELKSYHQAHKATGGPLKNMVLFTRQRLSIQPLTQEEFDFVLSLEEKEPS
Sequence of UniProt Q92581 (Q92581 whole entry, looked up): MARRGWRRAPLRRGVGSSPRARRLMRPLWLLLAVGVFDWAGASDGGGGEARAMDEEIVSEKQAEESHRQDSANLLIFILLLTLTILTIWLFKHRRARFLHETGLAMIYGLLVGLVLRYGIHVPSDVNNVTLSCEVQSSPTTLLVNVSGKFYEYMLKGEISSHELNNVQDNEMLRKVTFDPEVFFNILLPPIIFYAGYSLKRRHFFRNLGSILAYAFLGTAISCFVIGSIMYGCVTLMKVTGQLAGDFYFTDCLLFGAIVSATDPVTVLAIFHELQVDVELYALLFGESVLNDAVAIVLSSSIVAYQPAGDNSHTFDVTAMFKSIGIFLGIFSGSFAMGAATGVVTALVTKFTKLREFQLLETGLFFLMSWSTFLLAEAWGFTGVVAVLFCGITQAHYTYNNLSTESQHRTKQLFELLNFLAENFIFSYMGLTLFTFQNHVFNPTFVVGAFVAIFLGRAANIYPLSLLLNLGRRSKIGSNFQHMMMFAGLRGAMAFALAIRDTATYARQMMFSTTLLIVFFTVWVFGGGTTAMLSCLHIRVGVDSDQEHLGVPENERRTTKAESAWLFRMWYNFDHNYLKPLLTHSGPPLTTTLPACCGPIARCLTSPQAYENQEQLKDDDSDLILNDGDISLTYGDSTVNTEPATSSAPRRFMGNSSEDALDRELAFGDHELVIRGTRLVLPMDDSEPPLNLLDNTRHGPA
Sequence of UniProt Q9NZD8 (Q9NZD8 whole entry, looked up): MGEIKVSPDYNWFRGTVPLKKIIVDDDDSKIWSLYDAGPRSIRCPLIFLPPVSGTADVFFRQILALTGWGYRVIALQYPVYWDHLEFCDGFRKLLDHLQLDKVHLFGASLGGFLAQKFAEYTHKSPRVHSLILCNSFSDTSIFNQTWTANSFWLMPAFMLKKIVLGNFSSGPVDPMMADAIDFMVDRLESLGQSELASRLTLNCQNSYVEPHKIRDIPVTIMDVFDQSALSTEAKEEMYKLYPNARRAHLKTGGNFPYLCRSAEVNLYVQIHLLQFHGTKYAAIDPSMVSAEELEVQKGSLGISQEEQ
Sequence of UniProt Q9UMY4 (Q9UMY4 whole entry, looked up): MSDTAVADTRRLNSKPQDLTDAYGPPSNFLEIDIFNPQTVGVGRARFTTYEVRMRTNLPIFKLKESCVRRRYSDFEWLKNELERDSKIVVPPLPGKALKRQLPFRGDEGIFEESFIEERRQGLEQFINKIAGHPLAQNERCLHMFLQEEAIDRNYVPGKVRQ
Sequence of UniProt P36897 (P36897 whole entry, looked up): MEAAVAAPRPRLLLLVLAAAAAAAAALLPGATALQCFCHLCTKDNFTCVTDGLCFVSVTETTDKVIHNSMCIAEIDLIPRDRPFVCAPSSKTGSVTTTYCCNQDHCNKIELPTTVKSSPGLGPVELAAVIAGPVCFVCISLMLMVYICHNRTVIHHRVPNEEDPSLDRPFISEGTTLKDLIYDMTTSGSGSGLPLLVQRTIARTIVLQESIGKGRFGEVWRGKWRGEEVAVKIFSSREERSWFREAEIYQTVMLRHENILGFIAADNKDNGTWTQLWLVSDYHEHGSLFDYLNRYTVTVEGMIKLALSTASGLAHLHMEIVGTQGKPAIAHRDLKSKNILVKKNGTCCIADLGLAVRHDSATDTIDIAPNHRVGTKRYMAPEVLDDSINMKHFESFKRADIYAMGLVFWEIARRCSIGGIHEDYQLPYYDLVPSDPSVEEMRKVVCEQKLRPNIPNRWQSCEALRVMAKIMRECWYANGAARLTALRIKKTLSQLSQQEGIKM
Sequence of UniProt Q7L7X3 (Q7L7X3 whole entry, looked up): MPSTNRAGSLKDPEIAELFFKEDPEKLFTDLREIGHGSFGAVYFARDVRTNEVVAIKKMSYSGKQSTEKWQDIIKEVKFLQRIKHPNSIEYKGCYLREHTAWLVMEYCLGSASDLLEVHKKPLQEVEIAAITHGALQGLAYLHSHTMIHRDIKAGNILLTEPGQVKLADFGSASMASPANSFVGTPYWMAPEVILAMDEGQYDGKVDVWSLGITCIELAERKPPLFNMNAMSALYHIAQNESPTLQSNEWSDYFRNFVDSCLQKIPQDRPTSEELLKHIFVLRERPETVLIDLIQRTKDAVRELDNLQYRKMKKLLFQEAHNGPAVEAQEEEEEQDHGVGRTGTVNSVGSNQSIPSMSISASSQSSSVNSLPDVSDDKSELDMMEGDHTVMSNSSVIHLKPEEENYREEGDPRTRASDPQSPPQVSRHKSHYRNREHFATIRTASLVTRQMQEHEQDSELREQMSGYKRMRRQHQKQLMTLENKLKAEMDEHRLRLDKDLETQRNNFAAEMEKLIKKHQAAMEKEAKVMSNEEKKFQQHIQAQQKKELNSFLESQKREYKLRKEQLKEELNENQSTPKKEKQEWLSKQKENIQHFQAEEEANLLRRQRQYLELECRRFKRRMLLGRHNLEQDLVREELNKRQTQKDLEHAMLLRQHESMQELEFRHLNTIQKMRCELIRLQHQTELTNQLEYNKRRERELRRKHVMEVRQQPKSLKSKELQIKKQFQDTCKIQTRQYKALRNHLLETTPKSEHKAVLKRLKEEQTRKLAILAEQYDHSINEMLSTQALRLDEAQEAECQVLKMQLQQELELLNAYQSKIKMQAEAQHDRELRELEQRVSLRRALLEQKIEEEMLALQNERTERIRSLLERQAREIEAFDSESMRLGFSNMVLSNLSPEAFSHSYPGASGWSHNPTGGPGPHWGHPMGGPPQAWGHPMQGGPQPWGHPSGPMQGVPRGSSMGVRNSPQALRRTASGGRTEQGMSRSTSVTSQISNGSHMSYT
Sequence of UniProt Q9UKI8 (Q9UKI8 whole entry, looked up): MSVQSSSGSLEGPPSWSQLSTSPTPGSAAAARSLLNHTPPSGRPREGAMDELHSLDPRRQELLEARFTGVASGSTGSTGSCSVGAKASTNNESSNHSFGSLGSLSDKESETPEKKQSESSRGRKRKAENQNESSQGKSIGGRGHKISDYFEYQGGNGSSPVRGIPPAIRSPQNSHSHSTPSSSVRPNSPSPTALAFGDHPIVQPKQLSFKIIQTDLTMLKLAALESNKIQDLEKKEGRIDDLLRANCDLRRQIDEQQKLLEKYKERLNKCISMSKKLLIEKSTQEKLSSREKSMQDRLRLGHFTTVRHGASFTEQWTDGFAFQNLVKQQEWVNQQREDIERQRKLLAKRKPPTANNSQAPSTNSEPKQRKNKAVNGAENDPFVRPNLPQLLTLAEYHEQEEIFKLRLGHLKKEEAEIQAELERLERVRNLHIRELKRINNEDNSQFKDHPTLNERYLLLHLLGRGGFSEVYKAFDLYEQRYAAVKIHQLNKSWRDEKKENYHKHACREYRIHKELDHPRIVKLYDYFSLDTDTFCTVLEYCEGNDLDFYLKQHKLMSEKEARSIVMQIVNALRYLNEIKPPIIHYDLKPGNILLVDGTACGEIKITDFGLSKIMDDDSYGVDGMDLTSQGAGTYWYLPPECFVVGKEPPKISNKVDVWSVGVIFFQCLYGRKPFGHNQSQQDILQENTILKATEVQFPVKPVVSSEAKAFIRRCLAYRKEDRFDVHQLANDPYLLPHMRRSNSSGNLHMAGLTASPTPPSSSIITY
Sequence of UniProt P53597 (P53597 whole entry, looked up): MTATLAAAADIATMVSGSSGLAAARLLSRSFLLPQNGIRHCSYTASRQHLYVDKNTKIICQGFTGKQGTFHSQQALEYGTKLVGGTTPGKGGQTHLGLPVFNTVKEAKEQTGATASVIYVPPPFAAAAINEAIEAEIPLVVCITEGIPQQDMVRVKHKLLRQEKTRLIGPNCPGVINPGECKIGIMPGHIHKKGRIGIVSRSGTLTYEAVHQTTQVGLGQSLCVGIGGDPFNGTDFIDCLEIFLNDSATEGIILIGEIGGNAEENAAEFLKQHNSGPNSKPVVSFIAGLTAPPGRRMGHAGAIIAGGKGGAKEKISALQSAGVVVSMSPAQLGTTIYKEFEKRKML
Sequence of UniProt P04183 (P04183 whole entry, looked up): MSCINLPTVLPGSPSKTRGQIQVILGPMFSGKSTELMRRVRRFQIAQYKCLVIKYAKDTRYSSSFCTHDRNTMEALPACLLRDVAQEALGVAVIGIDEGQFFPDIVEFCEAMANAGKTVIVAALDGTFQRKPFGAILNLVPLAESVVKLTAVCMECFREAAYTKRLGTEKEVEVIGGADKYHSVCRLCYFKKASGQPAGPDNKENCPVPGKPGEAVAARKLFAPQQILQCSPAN

In the case of SUCLG1 (UniProt P53597), the log2 fold change with IRAK-1-4 Inhibitor I is 0.048; with ibrutinib, 0.01; in [1], -0.018; with ralimetinib, -0.039; in assay [2], -0.07; in [3], -0.058. For the same target, the log2 fold change is -0.01 in assay [4], -0.04 with pinometostat, -0.017 in assay [5] and 0.053 in assay [6].
On to TLK1 (UniProt Q9UKI8), for which the log2 fold change with IRAK-1-4 Inhibitor I was 0.027; with ibrutinib, -0.003; in [1], -0.089; with ralimetinib it was 0.02; in [2] it was -0.032; in assay [3], -0.064. Further, the log2 fold change in assay [4] was -0.041; with pinometostat it was -0.041; in [5], 0.019; in assay [6], 0.218 (active).
With STK39 (UniProt Q9UEW8), the log2 fold change with IRAK-1-4 Inhibitor I is 0.048; in the assay with ibrutinib it was -0.006; in assay [1], -0.3 (active); with ralimetinib it was 0.022; in [2] it was -0.09; in [3], -0.124. Besides, the log2 fold change in assay [4] was -0.018; in the assay with pinometostat it was -0.02; in assay [5] it was 0.013; in [6], 0.007.
In the case of TK1 (UniProt P04183), the log2 fold change in the assay with IRAK-1-4 Inhibitor I was 0.037; with ibrutinib, 0.025; in assay [1], 0.003; in the assay with ralimetinib, -0.048; in assay [2], -0.016; in assay [3], 0.059. Moreover, the log2 fold change in assay [4] is -0.001; with pinometostat, -0.013; in [5], 0.06; in assay [6] it was -0.01.
With STXBP2 isoform 3 (UniProt Q15833), the log2 fold change was -0.11 with IRAK-1-4 Inhibitor I; -0.057 with ibrutinib; -0.021 in assay [1]; 0.172 in the assay with ralimetinib; -0.065 in [2]; -0.364 (active) in [3]. Besides, the log2 fold change is 0.147 in [4], 0.189 in the assay with pinometostat, 0.023 in assay [5] and 0.025 in [6].
As to SNX1 (UniProt Q13596), the log2 fold change in the assay with IRAK-1-4 Inhibitor I is 0.022; in the assay with ibrutinib, 0.022; in assay [1] it was -0.227; with ralimetinib, 0.033; in [2], -0.288; in assay [3], -0.246. Moreover, the log2 fold change in [4] was 0.034; with pinometostat, 0.014; in [5], 0.015; in [6], 0.036.
Consider SLC9A6 isoform 2 (UniProt Q92581), for which the log2 fold change with IRAK-1-4 Inhibitor I was 0.052; with ibrutinib it was 0.024; in [1], 0.005; with ralimetinib, -0.056; in assay [2], -0.02; in [3] it was 0.038. Besides, the log2 fold change is 0.042 in assay [4], 0.083 with pinometostat, 0.021 in [5] and 0.023 in [6].
For the target SNX12 isoform 1 (UniProt Q9UMY4), the log2 fold change is 0.039 with IRAK-1-4 Inhibitor I; -0.007 in the assay with ibrutinib; -0.069 in assay [1]; -0.011 with ralimetinib; -0.068 in assay [2]; -0.09 in assay [3]. Also, the log2 fold change in assay [4] is 0.03; in the assay with pinometostat, 0.032; in assay [5] it was -0.007; in assay [6] it was 0.
Take TAOK1 (UniProt Q7L7X3): the log2 fold change with IRAK-1-4 Inhibitor I is 0.011; with ibrutinib, -0.057; in assay [1] it was -0.827 (active); with ralimetinib, 0.062; in [2] it was 0.009; in assay [3], -0.031. For the same target, the log2 fold change in assay [4] is 0.018; with pinometostat, -0.052; in assay [5], 0.011; in assay [6] it was 0.05.
Turning to TGFBR1 isoform 2 (UniProt P36897), the log2 fold change with IRAK-1-4 Inhibitor I is -0.004; with ibrutinib, 0.006; in assay [1], 0.329 (active); with ralimetinib it was 0.072; in assay [2] it was -0.043; in [3] it was 0.025. Besides, the log2 fold change is 0.049 in assay [4], -0.047 with pinometostat, -0.022 in assay [5] and 0.019 in [6].
In the case of TIMM13 (UniProt Q9Y5L4), the log2 fold change is -0.031 with IRAK-1-4 Inhibitor I; 0.012 in the assay with ibrutinib; 0.01 in [1]; -0.008 in the assay with ralimetinib; -0.145 in [2]; 0.048 in [3]. Further, the log2 fold change in [4] is -0.085; with pinometostat it was -0.092; in assay [5], 0.018; in assay [6], 0.092.
In the case of THYN1 (UniProt Q9P016), the log2 fold change is -0.032 in the assay with IRAK-1-4 Inhibitor I; -0.028 in the assay with ibrutinib; 0.039 in assay [1]; -0.01 with ralimetinib; 0.036 in assay [2]; -0.046 in assay [3]. The log2 fold change is 0.025 in [4], 0.004 in the assay with pinometostat, -0.033 in [5] and 0.331 (active) in [6].
For the target STAT6 (UniProt P42226), the log2 fold change is -0.145 with IRAK-1-4 Inhibitor I; 0.031 in the assay with ibrutinib; -0.222 in [1]; 0.054 with ralimetinib; -0.128 in assay [2]; -0.058 in assay [3]. Also, the log2 fold change in [4] was 0.007; in the assay with pinometostat, 0.11; in assay [5] it was 0.125; in assay [6], -0.048.
As for SPG21 (UniProt Q9NZD8), the log2 fold change with IRAK-1-4 Inhibitor I is -0.042; with ibrutinib it was -0.167; in [1], -0.046; in the assay with ralimetinib it was 0.014; in assay [2], 0.043; in assay [3], -0.007. Also, the log2 fold change was 0.021 in [4], 0.019 in the assay with pinometostat, -0.062 in assay [5] and 0.072 in [6].
